# Laboratory results published in ChEMBL document CHEMBL3988442, “University of Dundee, Small-Polar-MMV Screening Library” (2021).
# The campaign covered roughly 48,000 compounds. About 13,000 (27%) showed an effect of 50% or more. This is one part of the list.
# System: Wolbachia pipientis
# Assay: Anti-Wolbachia Cell-Based Screen
# Type: functional
# Parameters: scale not given: in the data most compounds retested in dose-response had high values
# Conditions: 5 µM
row,SMILES,Percent Effect [%]
1,Cc1csc(CN2C[C@@H]3CN(CC4CCOCC4)CCO[C@@H]3C2)n1,-2.484
2,CN(C)C(=O)c1cccc(NC(=O)c2cnn(C)c2)c1,-1.797
3,N#Cc1ccccc1N1CCN(CCC(=O)N2CCOCC2)CC1,8.66
4,O=C(c1ccnc(CC2COc3ccccc3C2)c1)N1CCCC1 (configuration not stated),99.57
5,COCCN1C[C@@H](C(=O)O)[C@H](c2ccccc2C)C1,-9.465
6,c1ccc(-c2nc3c(c(NCc4n[nH]c5c4CCC5)n2)CCNC3)cc1,-30.21
7,Cc1nc(C)c(C)c(NCCSc2ccccn2)n1,-2.821
8,O=C(NCc1ccccc1OCCO)Nc1ccc2c(c1)CCC2,17.01
9,CC(C)C(=O)N1CCC(c2c(C(N)=O)sc3ccccc23)C1 (configuration not stated),99.6
10,CCc1ccsc1C(=O)N1CCCN(Cc2cscn2)CC1,140.3
11,Cc1cc(C)n2c(CCCNS(=O)(=O)c3ccccc3)nnc2n1,105.2
12,Cc1csc2ncc(-c3ccnc(N4CCCN(C)CC4)n3)c(=O)n12,84.49
13,CCC(CO)N(Cc1ccco1)C(=O)c1cccc(C)c1O (configuration not stated),-5.185
14,COc1cc2c(cc1CNC(=O)C(C)n1ccnc1C(C)C)CCC2 (configuration not stated),-11.78
15,Cc1cnn(C2CCCN(C(=O)CCNS(C)(=O)=O)C2)c1 (configuration not stated),109.1
16,O=C(O)c1ccc(N2CCC(Cc3ccccc3)CC2)nn1,3.318
17,CCCN(CCOC)C(=O)c1cc(Cn2c(C)nc3ccccc32)[nH]n1,142.8
18,O=C1CCCN1CCN1CCCCC1Cn1cccn1 (configuration not stated),-13.35
19,CCOCC(=O)N1CCc2nc(C)nc(NC(C)C)c2CC1,81.04
20,CC(C)Cc1cc(CNc2nc(-c3cccnc3)nc3c2CNC3)no1,13.84
21,CC(C)c1noc(CN(Cc2cccs2)C2CC2)n1,16.09
22,CC(NS(C)(=O)=O)C(=O)N(C)Cc1csc(-c2cccs2)n1 (configuration not stated),-6.188
23,Cc1nccn1CCN(C)c1cc(C(C)C)nc2ccnn12,-21.61
24,CCc1nnc(CNC(=O)CCN2CCN(c3cccc(C)c3)CC2)s1,7.202
25,COc1ccc(NC(=O)N2CCCC2c2ccncc2)cn1 (configuration not stated),-8.379

row,SMILES,Percent Effect [%]
1,CCOC(=O)C1CCN(C(=O)c2cnn(-c3ccc(C)cc3)c2N)CC1,105.1
2,CNC(=O)c1ccc(NC(=O)NC(C)CCc2cccn2C)c(C)c1 (configuration not stated),7.929
3,O=S(=O)(N1CCN(CC2CC2)CC1)N1CCCC1c1ccco1 (configuration not stated),8.161
4,O=C(CN1C(=O)c2ccccc2CS1(=O)=O)c1ccccc1,-5.153
5,CN(CCO)Cc1nnc(C2CCN(C(=O)CN3CCCC3)CC2)n1C,-20.27
6,O=C1CCC2(CCN(CCSc3ccccc3)CC2)CN1CCCO,-17.17
7,CCCc1nnc(NCCc2noc(C3CCCC3)n2)o1,110.1
8,COc1ccccc1CN1CC[C@]2(C[C@@H](OCC(=O)N(C)C)CO2)C1.O=C(O)C(F)(F)F,-8.079
9,CN(Cc1cnn(C)c1)CC1CCCN1c1cccnn1 (configuration not stated),108.8
10,CCC1CCCCN1C(=O)c1ccc2[nH]nnc2c1 (configuration not stated),1.78
11,COc1ccc(CC(=O)N2CCc3nnc(N(C)C)cc3C2)cc1F,-3.012
12,CC1CCN(c2nc3c(cnn3-c3ccccc3)c(=O)[nH]2)CC1,0.2654
13,Cc1nc(C2CCN(C(=O)COC(C)C)CC2)cc(N2CCOCC2)n1,30.46
14,CC(=O)N1CCN(C(=O)c2snnc2C)[C@H]2CS(=O)(=O)C[C@H]21,-13.7
15,Cc1cc(CNC(=O)NC(C)c2ccncc2)no1 (configuration not stated),-0.1893
16,Cn1cc(CN2C[C@@H]3COC[C@]3(CNC(=O)c3ccsc3)C2)cn1.O=C(O)C(F)(F)F,-12.06
17,Cn1nc(CNC(=O)C2COc3ccccc3O2)cc1C1CC1 (configuration not stated),-7.331
18,CCc1cc(N[C@H]2CC[C@H](O)CC2)n2nc(C)c(C)c2n1,-14.47
19,CCN(C(=O)c1ccc2nnc(C3CCN(C)C3)n2c1)C(C)C.O=C(O)C(F)(F)F (configuration not stated),-13.6
20,CC(C)Nc1ncnc2c1CCN(C(=O)NCc1cccc(F)c1)CC2,86.35
21,COc1c(CNCc2ccc(C(=O)NC3CC3)cc2)c(C)nn1C.Cl,-2.896
22,CCN(CCNCc1ccc(C#N)cc1)C1CC1,-16.49
23,CCCS(=O)(=O)NCc1cccnc1OCc1ccccc1,9.301
24,Cc1nn(C)c(C)c1CNC1CCOc2ccccc21 (configuration not stated),-9.351
25,N#Cc1ccc(N2CC3(CCN(c4nccs4)C3)C2)nc1.O=CO.O=CO,-6.647

row,SMILES,Percent Effect [%]
1,CC(NC1(CNS(C)(=O)=O)CCCC1)c1ccccc1 (configuration not stated),-3.236
2,CN(C)C(=O)c1ccc(C(C(=O)O)N(C)Cc2ccccc2Cl)cc1 (configuration not stated),24.87
3,O=S(=O)(Cc1nc(C2CC2)no1)c1ccccc1F,-2.004
4,N#Cc1ccccc1C(=O)NCCC1CN(Cc2ccco2)CCO1 (configuration not stated),86.72
5,O=C(Cc1ccccc1)NCc1ccc(-c2ccccc2C(=O)O)cn1,101.1
6,COc1ccc(CCNC(=O)C2CC2)c(Cl)c1,-15.6
7,c1csc(CCN2CCCC2c2noc(C3CC3)n2)c1 (configuration not stated),-13.07
8,O=C(CN1CCN(c2ccc3nncn3n2)CC1)NC1CCCC1,0.9347
9,CNC(=O)c1ccc(=O)n(Cc2csc(N(C)C(C)=O)n2)c1,1.068
10,Cc1nc(C)n(CCCNc2ncnc3onc(C)c23)n1,1.931
11,O=C([C@H]1CCCO1)N1CCC2(CCCN(CCOc3ccccc3)C2)C1 (some centres not stated),105.8
12,CC(C)c1noc(CCCC(=O)N2CCC(Cc3cccnc3)CC2)n1,-13.45
13,CN(C)S(=O)(=O)c1ccc(CNC(=O)c2cn3c(n2)CNCC3)cc1,-2.346
14,Cc1cc(C)nc(C2(C)CCCN2CCO)n1 (configuration not stated),123.6
15,CCCc1nccn1-c1ccc(C(C)O)cc1 (configuration not stated),-9.636
16,O=C1C(NS(=O)(=O)c2cc(F)cc(F)c2)CCN1Cc1ccccc1 (configuration not stated),-1.299
17,COCC1CN(c2ncccn2)Cc2cnn(CC3CC3)c21 (configuration not stated),112.4
18,CC(C)Cc1cc(C(=O)N2CCCN(c3ncccn3)CC2)[nH]n1,-10.26
19,Cc1nc(CN2CCCCC2Cn2cccn2)nc2ccccc12 (configuration not stated),-7.431
20,CC(C)Nc1nc2c(cc1C(=O)O)CCN(Cc1ccsc1)CC2.O=C(O)C(F)(F)F.O=C(O)C(F)(F)F,98.93
21,Cc1cccc2[nH]c(C3CCN(C(=O)c4ccc[nH]4)CC3)nc12,-3.208
22,CC(=O)N1CCC[C@H]1C(=O)N(C)CCCOc1ccccc1,16.69
23,O=C(O)C(F)(F)F.O=C(c1ccoc1)N1C[C@@H]2OCCN(c3ncccn3)[C@@H]2C1,85.6
24,CCC(CNC(=O)c1ccc(F)cc1F)N1CCc2ccccc2C1 (configuration not stated),10.38
25,Cc1noc(C)c1-c1nc(C2CCCN(C(=O)CCN)C2)ccc1CO (configuration not stated),106.6

row,SMILES,Percent Effect [%]
1,Cc1cnc(C(=O)N2CCC3(CCN3Cc3ccc(F)cc3)C2)cn1.O=C(O)C(F)(F)F (configuration not stated),105.8
2,Cn1cnnc1SCC(=O)N1C[C@H]2CC[C@@H]1CN(Cc1cccnc1)C2,-4.246
3,CNc1nc(N2CCN(CC=C(C)C)C(CCO)C2)nc2c1CCC2 (configuration not stated),-3.074
4,CC(C)(C)NS(=O)(=O)c1ccc(NC(=O)C2CC2)cc1,-16.45
5,O=C(O)C1(n2cccn2)CCN(Cc2nc(-c3ccccc3)no2)CC1,-13.7
6,Cc1cc(-c2ccc(C(=O)O)cc2)nc(C2CCN(C(C)C)CC2)n1,108.9
7,CS(=O)(=O)NC[C@@H]1OC[C@H]2CN(C(=O)c3ccccc3)CC[C@H]21,-5.092
8,CC(C)[C@H]1COC(=O)N1Cc1nccn1C1CC1,4.052
9,COCC1CCCCN1Cc1nc(-c2ccoc2)oc1C (configuration not stated),2.327
10,O=S1(=O)CCC(N(Cc2nc3ccccc3o2)Cc2cccs2)C1 (configuration not stated),98.01
11,O=C1NCc2ccccc2CC12CCN(Cc1c(F)cccc1Cl)C2 (configuration not stated),159.3
12,CC(C)Oc1ccccc1CNC(=O)N(C)C(C)CS(C)(=O)=O (configuration not stated),-10.62
13,O=S(=O)(CCCN1CCOC(Cn2cccn2)C1)c1ccccc1 (configuration not stated),7.752
14,Cc1cccc(N2CCC3(CCN(Cc4ccccn4)CC3)CC2)n1.O=C(O)C(F)(F)F.O=C(O)C(F)(F)F,8.022
15,Cc1cc(C2CCCN2CC(=O)N(CCC#N)c2ccccc2F)on1 (configuration not stated),6
16,O=C(Nc1ccccc1OC(F)F)C1=NN(c2ccccc2)C(=O)CN1,6.158
17,Cc1nnc2ccc(N3CCC4(CCOC4)C3)nn12 (configuration not stated),-16.97
18,CC(C)c1nc(CN2CCCC2Cn2cccn2)no1 (configuration not stated),118.9
19,COc1ccc(CN(Cc2ccco2)Cc2[nH]cnc2C)c(OC)c1.O=C(O)CC(O)(CC(=O)O)C(=O)O,111.9
20,CCN(CC)c1nc(C)cc(C(=O)Nc2ccc(Br)cc2)n1,134.8
21,Cc1cc(C(=O)N2C[C@@H]3[C@@H](C2)OCC(=O)N3CC2CC2)no1,15.73
22,CC(CCc1ccccc1)NC(=O)CN1CCOCC1 (configuration not stated),-21.53
